Measurements: the supplement of paper PMC11417369
± gives the standard deviation of the averaged measurements. Whole data set: some 25,000 sequences, median “ln(normalized median fluorescence intensity)” near 10, cut for the highest 2% near 12. Shown is part of a subset that was picked to be rich in the highest values.

system: PfAP2-G AP2 domain (GST-tagged); assay: gcPBM binding intensity (ln(normalized median fluorescence intensity)); higher = stronger DNA binding
Outline: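 GST-tagged P. falciparum DNA-binding domains produced in E. coli were incubated for 1 h on an Agilent 4 × 180k array of primer-extended double-stranded 36-bp intergenic genomic probes with negative controls. Binding intensity is the highest Masliner-normalised natural-log median intensity across replicate spots of either probe orientation, with bound protein detected by Alexa488 anti-GST antibody at 488 nm.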

| Sequence | gcPBM binding intensity (ln) |
| --- | --- |
| CTTAGGTGTTCATAGAGTACAAATAAAAAAATAAGA [XGTACX_site2294] | 11.3 ± 0.95 |
| TTCATATGGAATAAAAGTACGTATTAAAACAATTTT [XGTACX_site8742] | 11.1 ± 0.59 |
| CGGCACATTCTATATACACACATATAAATATATACA [CACACA_site566] | 9.97 ± 0.042 |
| TACTACACACATTCATGTACTTGATAAATTAATGAT [XGTACX_site6444] | 10.9 ± 0.47 |
| TTTTTTTTTTTTTTTGCATGCAGGTTTTTACCCCTT [TGCATGCA_site381] | 9.84 ± 0.51 |
| ATATAATAATATTATACATGCAAAATATGTTCTTCA [TGCATGCA_site115] | 9.795 ± 0.049 |
| ATATATAACGGGCACACACACATTTACGTATGAATA [CACACA_site1833] | 10.7 ± 0.43 |
| TAACATAAATTTAGGAGTACACTTTTTATACATACA [XGTACX_site4066] | 11.7 ± 1 |
| TATATAATATATTAATGTACGTTATATGTATTCCTT [XGTACX_site6140] | 11.2 ± 0.81 |
| TATACAATATTTATAACACACATATTTATATAAACT [CACACA_site6932] | 9.885 ± 0.078 |
| CATCTAAATTGTAGTTGTACACCTTAATCTTATTAC [XGTACX_site7547] | 11.7 ± 0.83 |
| ATCATGAAATATATTTGTACACATAATAATATAATA [XGTACX_site8798] | 11.4 ± 0.89 |
| AATTATAATAATAATAGTACATAAGTATATAAATAA [XGTACX_site2400] | 11 ± 0.62 |
| TTTTTTTCTTTTTGAGGTACGCATTATTTTATTTGT [XGTACX_site6996] | 11.3 ± 0.79 |
| AAAATAAAATAAAATACACACATACATACATACAAA [CACACA_site5366] | 10.01 ± 0.028 |
| TGTAAGTATTCTTGAGGTACACATATAAATATAGTA [XGTACX_site3207] | 11.4 ± 0.79 |
| AAAAAAAAAAAAAGGTGTACAAGTATAATTACATAA [XGTACX_site534] | 11.5 ± 0.95 |
| ATATTTATATTTATGTGTACATATGAAATAATTATT [XGTACX_site7765] | 11.5 ± 0.72 |
| GAAAAGTAGACAATATGTACATATAGTATTTATAAA [XGTACX_site878] | 11.1 ± 0.69 |

| Sequence | gcPBM binding intensity (ln) |
| --- | --- |
| GAATATATATTCATATGTACACAATTTATGTATTAT [XGTACX_site4719] | 11.4 ± 0.79 |
| ATATATATATATATATGTACTCATATTTTATTATTT [XGTACX_site898] | 11.4 ± 0.94 |
| AATAATTTAATACATACACACGTATATCTTTTTTTT [CACACA_site8632] | 9.955 ± 0.078 |
| CTTCTTGTAAAATTTGCATGTAATTAAAAGAGAATG [TGCATGCA_site484] | 10.2 ± 0.3 |
| TGAGTTCAACAAAGACGTACAAAACCAAAAATATAA [XGTACX_site8931] | 11.6 ± 0.93 |
| ACGTATAATATGTACACACACATATATACAAAAAAA [CACACA_site917] | 11.5 ± 1.1 |
| TACATACACAAATACACACACAAATACATACACAAA [CACACA_site704] | 10.2 ± 0.41 |
| ACATCTAGGCTTATTTTATGATACATGTGAATATAT [TGCATGCA_negctrl_site325] | 9.79 ± 0.099 |
| TATAAGCTAAGTTGTTGTACAAAAAGGAAAAGTATA [XGTACX_site3741] | 11.1 ± 0.59 |
| TTTGAAAAAAATTAATGTACATTTGAAATGACATAT [XGTACX_site3902] | 10.8 ± 0.52 |
| GTACCTATTTCATACACACACACACCCAAACAAACA [CACACA_site976] | 10.7 ± 0.51 |
| TATATATTCCTCCATAGTACAATAATAAAGATAAAA [XGTACX_site5785] | 10.6 ± 0.35 |
| TATGTGCATATAAACTCACACATTGTATATTACATG [CACACA_site6106] | 10.14 ± 0.035 |
| GAATTATAAGAATAAACACACAAGCTTAAAAAAAAA [CACACA_site1204] | 9.74 ± 0.18 |
| AAAAAAAAAAAAAAAAGTACAGACGTCAAAAAAAAA [XGTACX_site4817] | 11.6 ± 0.76 |
| CATTATTATTAACATACACACGTGTTATATACCCCC [CACACA_site9365] | 11 ± 0.61 |
| AATTCATTTTACCCATGTACACAATTATATTTTATA [XGTACX_site4127] | 11.6 ± 0.83 |
| AGATAAAAAAAGTACACACACACATATATTTATATA [CACACA_site7437] | 11.8 ± 1.2 |
| AAATATAAAAGTATATGTACATATATATATATATAT [XGTACX_site7446] | 11.2 ± 0.64 |

| Sequence | gcPBM binding intensity (ln) |
| --- | --- |
| TAATTATTTCGTATATTTGAATGGTACATGCTTATA [CACACA_negctrl_site1178] | 10.7 ± 0.6 |
| TGTTTGATGGTACACGTACACACCTTGCAAATATTT [CACACA_site888] | 11.8 ± 1.2 |
| AATTTATTAGATAGATGTACATTTTAATAAAAGTAG [XGTACX_site6819] | 11.1 ± 0.67 |
| AAATTATTATATATATGTACGTATAATGTATTTTGT [XGTACX_site2903] | 11.5 ± 1.1 |
| TTCAATATACATATGTGTACTAAAATAAATAGAAAA [XGTACX_site5708] | 11.3 ± 0.83 |
| CAAAAATTACCCTTGTGTACACATATATTATATGTA [XGTACX_site1124] | 11.6 ± 0.91 |
| TTAAAAATGTGTGTGCGTACATAATATTTCGAAAAA [XGTACX_site8197] | 11.6 ± 1 |
| ATTATAAGAAGGGGGGGTACATAAATATAAATGTAT [XGTACX_site5624] | 11.9 ± 0.95 |
| TTTTTATAAGCATAAAGTACAAATATTTTTTAGTTG [XGTACX_site4140] | 11 ± 0.59 |
| TTTTTTTTTTTTTACACACACAAAATATTATCTGTA [CACACA_site5378] | 9.83 ± 0.42 |
| GACATTAAAATGAAATATACATATATATGTATATAT [TGCATGCA_negctrl_site601] | 9.635 ± 0.049 |
| ATAAAAAAAATAAAAAGTACAAAAAAAAAAAATGGA [XGTACX_site136] | 11.3 ± 0.71 |
| AATATATAAATTGACACACACATATATACATATATA [CACACA_site1213] | 10.1 ± 0.11 |
| TAAAAATATTTTCATTGTACATATATATAAATATAT [XGTACX_site1123] | 10.9 ± 0.61 |
| ATTGTTTATATTGATTGTACTCATTTTTTTTTTATT [XGTACX_site1946] | 11.5 ± 0.99 |
| ATTTTCTTATATATATTTTGTATATATTTTGTACAT [CACACA_negctrl_site1496] | 10.5 ± 0.39 |
| TTTTTTTTTGGGTGTACACATGAATATATATTTTTT [CACACA_site5254] | 11.7 ± 0.95 |
| TCTTTTTGTTCGTGTACACACATGAAATTTATAAAA [CACACA_site1619] | 11.8 ± 1.1 |
